# From PubChem BioAssay
# Mcl-1 Bim block – inhibitors of Bim-Mcl-1 interaction, human; Bead-based flow cytometry, Bim peptide-Mcl-1 binding; actives 0.1% (n = 190,000); AID 1009; inhibition, % at 10 µM; in the data active means inhibition above about 40%;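 further: 0% = no compound tracer wells and 100% = peptide blocker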
# GLD-1 TGE inh – GLD-1-TGE RNA interaction inhibition (C. elegans) | AID 2280 | actives 0.44% (n = 320,000) | Q17339 | inhibition, % at 5.96 µM | purified GLD-1 + fluorescein TGE RNA, fluorescence polarization;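 active means percent inhibition above a per-plate cutoff, the plate mean of test compounds plus 3 SD, cut at about 30% in these data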;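 further: 0% = DMSO wells with GLD-1 and probe and 100% = wells lacking GLD-1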
# Target sequence (Q17339 whole entry, looked up): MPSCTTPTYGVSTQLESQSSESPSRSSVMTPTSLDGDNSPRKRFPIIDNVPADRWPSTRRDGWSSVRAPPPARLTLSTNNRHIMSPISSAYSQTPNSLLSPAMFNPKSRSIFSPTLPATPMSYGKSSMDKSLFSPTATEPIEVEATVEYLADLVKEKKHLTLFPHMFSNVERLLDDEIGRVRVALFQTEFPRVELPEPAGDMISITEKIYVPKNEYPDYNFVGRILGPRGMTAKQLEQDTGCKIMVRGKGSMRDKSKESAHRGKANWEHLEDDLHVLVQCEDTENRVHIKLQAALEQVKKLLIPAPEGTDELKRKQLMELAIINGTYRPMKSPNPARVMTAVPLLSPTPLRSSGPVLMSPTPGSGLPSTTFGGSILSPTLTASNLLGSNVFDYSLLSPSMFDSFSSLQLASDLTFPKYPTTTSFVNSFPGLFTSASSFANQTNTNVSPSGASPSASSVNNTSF
# Mcl1-Noxa inh – disrupts binding of human Mcl-1 to Noxa peptide; inhibition, % at 21.7 µM; actives 1.5% (n = 220,000); TR-FRET Mcl-1/Noxa peptide binding, 2 h; Q07820;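 active means compounds that cut the protein-peptide binding signal by more than 50% relative to plate controls in a single-dose test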;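 further: His-tagged Mcl-1 with rhodamine Noxa BH3 peptide and terbium anti-His antibody; 0% = Mcl-1 plus Noxa peptide wells and 100% = peptide-only wells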
# Mcl1-Bid inh – Mcl-1/Bid interaction inhibition; TR-FRET Mcl-1/Bid-Dy647 peptide binding, 1536-well; AID 1021; inhibition, % at 21.7 µM; Q07820; actives 0.97% (n = 220,000);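 active means compounds that cut the binding signal by more than half at the single screening dose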;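 further: His-tagged Mcl-1 with europium anti-His antibody binding Bid BH3 peptide; 0% = Mcl-1 plus peptide wells and 100% = peptide-only wells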
# Bcl-xL primary – inhibitors of human Bcl-xL; GST-Bcl-xL / FITC-Bim BH3 peptide fluorescence polarization; inhibition, % at 10.9 µM; actives 0.7% (n = 320,000); AID 2129; Q07817;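 active means inhibition above the mean of all tested compounds plus 3 SD, cutoff set per campaign, cut at about 30% in these data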;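 further: 0% = DMSO wells and 100% = unlabeled Bim-BH3 peptide competitor; inhibitors lower millipolarization by displacing the labeled peptide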
# Target sequence (Q07817 whole entry, looked up): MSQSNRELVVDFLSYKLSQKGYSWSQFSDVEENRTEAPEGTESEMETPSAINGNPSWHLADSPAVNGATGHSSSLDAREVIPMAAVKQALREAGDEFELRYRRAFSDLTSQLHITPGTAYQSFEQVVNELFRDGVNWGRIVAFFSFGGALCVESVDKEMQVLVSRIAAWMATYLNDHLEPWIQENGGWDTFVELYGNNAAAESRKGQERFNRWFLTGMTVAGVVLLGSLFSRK
# MCL1 BIM primary – inhibitors of human MCL1 binding to BIM-BH3 peptide | Q07820 | actives 0.68% (n = 320,000) | inhibition, % at 10.9 µM | AID 2057 | GST-MCL1 / FITC-Bim-BH3 fluorescence polarization;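 active means inhibition above the mean inhibition of all tested compounds plus 3 SD, set per campaign, cut at about 40% in these data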;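 further: 0% = DMSO wells and 100% = unlabeled Bim-BH3 peptide control; higher means more loss of mP so more displacement of Bim peptide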
# Bcl-xL conf – counter-screen for MCL1 inhibitors: confirmation of human Bcl-xL inhibitors. shares compounds with MCL1 BIM primary. GST-Bcl-xL / FITC-Bim BH3 peptide FP binding. inhibition, % at 10.9 µM. actives 54% (n = 1,700). AID 2166;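 active means inhibition above a cutoff equal to the mean inhibition of all tested compounds plus 3 SD, cut at about 30% in these data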;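 further: 0% = DMSO wells and 100% = unlabeled Bim BH3 control peptide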
# MCL1 inh confirm – confirmation of human MCL1 and BIM-BH3 interaction inhibitors | AID 2168 | actives 61% (n = 1,700) | shares compounds with MCL1 BIM primary | GST-MCL1 / FITC-Bim-BH3 fluorescence polarization | inhibition, % at 10.9 µM;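 active means inhibition above the average of all tested compounds plus 3 SD, cut at about 40% in these data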;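 further: 0% = DMSO wells and 100% = unlabeled Bim-BH3 control peptide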
# Starred values were filed as active, the others as inactive; · = no result given; + = active, no number; ! = a repeat was not active. The list is not random: actives were taken first. Their share in the collection is about 2.3%.
SMILES,Mcl-1 Bim block,GLD-1 TGE inh,Mcl1-Noxa inh,Mcl1-Bid inh,Bcl-xL primary,MCL1 BIM primary,Bcl-xL conf,MCL1 inh confirm
Cc1cc(C)c[n+](-c2[nH]c(=O)sc2/C=N/NC([S-])=Nc2ccccc2)c1,-7.0,117.1*,12.9,-54.5,128.7*,167.4*,60.7*,59.6*
Cc1ccc2c(c1)c1nc3ccccc3nc1n2C,·,18.7,·,·,58.1*,76.1*,84.5*,135.7*
Cc1ccc(OCc2ccc(C(=O)NCc3cccnc3)cc2)cc1C,0.0,5.5,22.0,-20.2,2.2,5.7,·,·
Cc1ccc(/C=C2\SC(=S)N(/N=C/c3cc([N+](=O)[O-])ccc3O)C2=O)o1,1.0,4.4,90.5*,-21.2,26.9,66.0*,30.7*,61.2*
C=CCn1c(NS(=O)(=O)c2ccccc2)c(S(=O)(=O)c2ccc(C)cc2)c2nc3ccccc3nc21,-13.0,10.0,22.2,-13.1,22.3,9.7,·,·
CCOC(=O)CN(C(=O)CNC(=O)c1ccco1)C(C(=O)NC1CCCCC1)c1cccs1 (configuration not stated),-4.0,27.2,-2.0,0.8,51.6*,92.0*,46.2*,52.3*
CN(C)Cc1c(O)ccc2c1O/C(=C\C=C\c1ccccc1)C2=O,·,24.3,-8.0,-38.5,78.4*,76.4*,84.6*,91.3*
COc1ccccc1C(NC(C)=O)c1cc(Cl)c2cccnc2c1O (configuration not stated),·,-1.4,·,·,7.7,-2.4,·,·
COc1ccc(C2=NOC(Cn3nc(C(=O)NCc4ccccc4OC)cc3-c3ccccc3)C2)cc1 (configuration not stated),·,-1.5,·,·,4.7,2.3,·,·
COc1ccc(NCc2cc(=O)oc3cc(NC(C)=O)ccc23)cc1,·,3.3,·,·,-2.5,-11.3,·,·
C=C(C)c1cccc(C(C)(C)NC(=O)Nc2ccc(OC)nc2)c1,·,82.5*,·,·,82.1*,91.0*,56.6*,72.9*
COc1ccc2[nH]c(C(=O)Nc3ncc(C)cc3Br)cc2c1,·,8.2,-5.2,-8.4,13.6,51.9*,4.2,1.3
CCc1ccc(C(=O)NC(=S)NCc2cccnc2)cc1,·,-0.8,·,·,3.6,11.9,·,·
COc1cccc(-n2c(C)c3c(OC)cccc(=O)c3c2C)c1,0.0,16.9,32.7,-67.8,30.1,41.3*,16.5,14.8
CC(C)(C)c1ccc(C2=CC(c3ccccc3F)n3ncnc3N2)cc1 (configuration not stated),·,10.2,·,·,5.9,6.2,·,·
O=C(C[n+]1cc(Br)cc2ccccc21)c1ccc(Cl)cc1,·,-35.9,·,·,84.1*,85.9*,23.4,35.3
COc1ccc2c(c1OC)C(=O)N(c1cccc(NC(C)=O)c1)C2,·,2.8,·,·,1.5,-2.5,·,·
CCc1nc(NC(=O)NS(=O)(=O)c2ccccc2C(=O)OC)nc(OC)n1,0.0,-1.0,3.6,-18.4,4.4,1.9,·,·
O=C(Oc1ccc2c(c1)O/C(=C\c1ccncc1)C2=O)c1cccs1,·,83.8*,37.3,35.8,78.3*,81.8*,34.5*,45.9*
Cc1c(C(=O)n2cnc3ccccc32)cccc1[N+](=O)[O-],·,1.0,·,·,2.0,-6.2,·,·
Cc1ccccc1SCC(=O)OCC(=O)NCc1ccccc1,·,-8.5,·,·,·,·,·,·
CC1CN(S(=O)(=O)c2ccccc2)C(C)N1C(=O)N1CCOCC1 (configuration not stated),·,4.4,·,·,2.0,6.4,·,·
Cc1ccc(S(=O)(=O)c2cc3c(=O)n4ccccc4nc3n(Cc3ccco3)c2=N)cc1,1.0,10.3,72.2*,26.4,37.9*,57.7*,24.5,20.1
CCc1ccc[n+](-c2[nH]c(=O)sc2/C=N/NC([S-])=Nc2ccccc2)c1,-7.0,108.2*,47.3,-23.6,121.8*,144.1*,154.4*,185.3*
CC1(C)Oc2ccc(C(=O)NC3CCCC3)cc2N(CC(=O)NC2CCCCC2)C1=O,-1.0,5.8,2.9,-0.2,4.2,54.1*,24.6,34.5
SMILES,Mcl-1 Bim block,GLD-1 TGE inh,Mcl1-Noxa inh,Mcl1-Bid inh,Bcl-xL primary,MCL1 BIM primary,Bcl-xL conf,MCL1 inh confirm
CC(=O)NCCC(=O)Nc1cc(S(=O)(=O)N2CCCCC2)ccc1Oc1ccccc1,·,2.2,·,·,-3.9,-17.4,·,·
Cc1ccc(Oc2c(CO)c(-c3ccccc3)nn2C)cc1,0.0,9.0,7.0,-19.4,2.1,47.7*,1.9,1.3
COc1ccc(N=Nc2nc3ccc(Br)cc3n2C)cc1,0.0,176.1*,19.6,-3.3,+,+,88.1*,115.8*
COc1cc(C)ccc1OCCOCCOc1cccc2ccc(C)nc12,0.0,7.1,17.2,-13.1,3.7,-7.5,·,·
O=C(NNC(=O)c1ccccc1-n1cccc1)c1cncc(Br)c1,·,6.7,·,·,·,·,·,·
O=C(OCC#CCSc1nnc(-c2ccccc2)o1)c1ccco1,-3.0,-1.8,9.7,-22.0,2.4,-1.8,·,·
CCn1cc(C(=O)N2CCN(c3ccc(OC)cc3)CC2)c(=O)c2cc(S(=O)(=O)N3CCOCC3)ccc21,·,3.9,·,·,3.5,3.5,·,·
CC(C)c1cc(Nc2cccc(O)c2)cc(C(C)C)c1O,·,148.2*,·,·,139.9*,146.4*,18.4,14.9
CS(=O)(=O)Nc1nc2n(n1)C(c1ccccc1)C=C(c1ccc(Br)cc1)N2 (configuration not stated),0.0,157.4*,18.3,26.3,156.8*,181.3*,133.5*,164.1*
Cc1ccc(C(=O)N2CCCN(c3nc4cc5c(cc4cc3C#N)OCO5)CC2)cc1,·,58.3*,·,·,87.2*,98.3*,-2.6,-5.2
COCCn1c(=NC(=O)c2cccs2)sc2cc(NC(C)=O)ccc21,-7.0,1.9,10.3,5.5,1.4,0.2,·,·
CC(C)(C)C1CC=C2C(C#N)=C(N)C(C#N)(C#N)C(c3cccs3)C2C1 (configuration not stated),·,61.9*,·,·,60.5*,62.7*,114.5*,145.0*
Cc1ccc(NC(=O)C2CSC3(C)CCC(=O)N23)cc1S(=O)(=O)N1CCCCCC1 (configuration not stated),·,5.5,·,·,1.6,-2.4,·,·
CCOC(=O)C1=C(CSc2nc3c(cc2C#N)CN(C)CC3)OC(N)=C(C#N)C1c1ccccc1 (configuration not stated),-4.0,27.4,32.6,-16.4,67.6*,84.6*,16.4,8.4
CC(=O)c1ccc2c(c1)N(CCCN1CCC(CCO)CC1)c1ccccc1S2,·,6.7,·,·,28.6,43.6*,27.6,33.3
CCOC(=O)N/N=C\c1ccc([N+](=O)[O-])o1,0.0,0.0,0.8,-37.3,7.8,63.9*,0.6,2.2
O=C(O)c1ccc(-n2cccc2/C=N\NC(=O)c2cc3cc(Br)ccc3o2)cc1,·,-1.2,92.0*,-36.3,20.7,62.5*,23.5,57.2*
CN1CC=C2C(C#N)=C(N)C(C#N)(C#N)C(CCc3ccccc3)C2C1 (configuration not stated),0.0,48.6*,1.1,-42.0,89.4*,82.0*,43.1*,65.4*
Cc1cccn2c(=O)c3cc(C(=O)NCc4ccco4)c(=N)n(C(C)C)c3nc12,0.0,49.3*,19.5,3.2,83.7*,90.0*,39.5*,63.1*
